Rows were chosen to be rich in hits. Some 11% of all compounds tested hit in one or more screens of this group.
Pf growth 48h = P. falciparum growth inhibition at 48 hours (one generation); P. falciparum luciferase growth in erythrocytes, 48 h; 310,000 tested, 5.9% active; Potency, µM (highest dose often 28.7 µM), most hits filed as inhibitors
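Growth was read as firefly luciferase luminescence after a 48 h, 37 C, 5% CO2 exposure of compounds to reporter-bearing P. falciparum cultures (0.1% parasitemia, 2% hematocrit final) in Albumax-supplemented RPMI 1640.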
HCV inh = blocks hepatitis C virus | Huh7.5.1 HCVcc-Cre infection, luciferase reporter, 44 h | Potency, µM (series often up to 41.8 µM), hits mostly inhibitors | 340,000 tested, 3.4% active | AID 651820
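Cells seeded at 1,000/well and cultured 4 h, then compounds added followed by HCVcc-Cre virus (~0.5 moi). After 44 h further culture, luciferase substrate was added, plates held 15 min at room temperature, and luminescence read for 15 sec.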
Pf growth 96h = P. falciparum growth inhibition at 96 hour, primary screen for plastid delayed-death inhibitors; P. falciparum luciferase reporter growth, 96 h; Potency, µM (doses to about 28.7 µM), hits mostly inhibitors; 320,000 tested, 6.9% active; AID 504834
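Parasite growth measured via integrated firefly luciferase reporter in P. falciparum. Infected erythrocytes at 2% hematocrit, 0.05% parasitemia final were treated 96 hours at 37 C under 5% CO2, and luminescence was read.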
AMA1-RON2 inh = AMA1-RON2 (P. falciparum) interaction inhibition; AlphaScreen AMA1-biotinylated RON2 peptide binding; Potency, µM (doses to about 58.2 µM), actives largely listed as inhibitors; 360,000 tested, 0.2% active; further: nearly all actives have a fitted effect of over 45% in size
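AMA1 (3D7) with his tag at 25 nM final met compounds first, then biotinylated RON2 peptide at 25 nM; detection used donor plus acceptor beads, 10 µg/mL apiece, read by AlphaScreen after 30 min at room temperature.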
Numbers stand for hits; [ ] = dose if it differs, or a comment. The call rests on the fitted dose curve; in most records, active means well fitted curve in the direction sought with a large enough effect; inconclusive means small, poorly fitted or top-dose-only effect, or another doubt; inactive means no such curve, though single readings can be large; an effect the other way counts as inactive or inconclusive.

CC1CCN(CCCNC(=O)c2ccc3c(Cl)c4c(nc3c2)CCCC4)CC1 was read as Pf growth 48h 13.1µM, HCV inh 8.91µM, Pf growth 96h inconclusive and AMA1-RON2 inh inactive.
Screening Cc1ccc2[nH]cc(CCNC(=O)c3ccco3)c2c1 returned Pf growth 48h inactive, HCV inh inactive, Pf growth 96h inactive and AMA1-RON2 inh inactive.
`COc1ccc(N(C(=O)c2cccnc2)S(=O)(=O)c2ccc(Cl)cc2)cc1` gave Pf growth 48h inactive, HCV inh inconclusive, Pf growth 96h 5.2µM and AMA1-RON2 inh inactive.
`O=C(CN1C(=O)S/C(=C\c2ccccc2Cl)C1=O)NCCCn1ccnc1` gave Pf growth 48h inactive, HCV inh inactive, Pf growth 96h inactive and AMA1-RON2 inh inactive.
For CC(C)(C)NCc1cc(Br)ccc1OCc1cccs1 the results were Pf growth 48h inconclusive, HCV inh inconclusive, Pf growth 96h inactive and AMA1-RON2 inh inactive[11.6 µM].
`Cc1nc2c(C)c(C)c(C)c(C)c2nc1C` gave Pf growth 48h inconclusive, HCV inh inactive, Pf growth 96h inactive and AMA1-RON2 inh inactive.
COc1cccc2cc(C(=O)c3ccc([N+](=O)[O-])cc3)oc12 was read as Pf growth 48h inactive, HCV inh inactive, Pf growth 96h 14.7µM and AMA1-RON2 inh inactive.
CCCc1nc2oc3c(OC)ncnc3c2c2c1COC(C)(C)C2 was read as HCV inh inconclusive, Pf growth 96h 6.6µM and AMA1-RON2 inh inactive.
`CCN(CC)C(=O)c1ccc(-c2nnc(Nc3cccc(O)c3)c3ccccc23)cc1` gave Pf growth 48h 2.94µM, HCV inh inactive, Pf growth 96h inactive and AMA1-RON2 inh inactive.
For CC(C)(C)c1ccc(C(=O)NC2CCN(Cc3ccccc3)CC2)cc1 the results were Pf growth 48h inconclusive, HCV inh inconclusive, Pf growth 96h 3.3µM and AMA1-RON2 inh inactive.
For O=C(O)C1=CCC(c2ccc(Cl)c(Cl)c2)N(S(=O)(=O)c2ccc(F)cc2)C1c1cccc(F)c1 (centres undefined) the results were AMA1-RON2 inh inactive.
For COc1ccc(C2NC(C(=O)O)Cc3c2[nH]c2ccccc32)cc1CN1CCN(c2ccc(F)cc2)CC1 (centres undefined) the results were Pf growth 48h 10.4µM, HCV inh inactive, Pf growth 96h inconclusive and AMA1-RON2 inh inactive.
`CC(CC12CC3CC(CC(C3)C1)C2)NCc1ccccc1O` (centres undefined) gave Pf growth 48h inconclusive, HCV inh inconclusive, Pf growth 96h 9.3µM and AMA1-RON2 inh inactive.
For O=C(CN1CCc2ccccc2C1)Nc1cc(S(=O)(=O)N2CCOCC2)ccc1N1CCOCC1 the results were Pf growth 48h inconclusive, HCV inh inactive, Pf growth 96h 13µM and AMA1-RON2 inh inactive.
For C/C(=N\NC(=O)c1cccc2ccccc12)c1cccs1 the results were Pf growth 48h inactive, HCV inh inactive, Pf growth 96h inactive and AMA1-RON2 inh inactive.
O=[N+]([O-])c1cccn2cc(-c3ccc(Br)cc3)nc12 was read as Pf growth 48h inconclusive, HCV inh inconclusive, Pf growth 96h 4.65µM and AMA1-RON2 inh inconclusive.
Screening COc1cc(CO)cc(Br)c1OCc1cccnc1 returned Pf growth 48h inactive, HCV inh inactive, Pf growth 96h inactive and AMA1-RON2 inh inactive.
O=C(Nc1ccccc1Sc1ccccc1)c1ccccc1F was read as HCV inh inactive and AMA1-RON2 inh inactive.
For c1ccc(-c2nc(CSc3nnnn3-c3ccccc3)cs2)cc1 the results were Pf growth 48h inactive, HCV inh inactive, Pf growth 96h inactive and AMA1-RON2 inh inactive.
For CC(=O)N(c1nnc(-c2cccc(C)c2)s1)C1CCCC1 the results were Pf growth 48h inactive, HCV inh inactive, Pf growth 96h inactive and AMA1-RON2 inh inactive.
`CN(C)S(=O)(=O)N1CCN(c2ccc([N+](=O)[O-])c(NC3CC3)c2)CC1` gave Pf growth 48h 4.1µM, HCV inh inactive, Pf growth 96h inconclusive and AMA1-RON2 inh inactive.
`C/C(=N\NC(=O)c1c(Cl)cnn1C)c1ccc(NC(=O)c2ccc(Br)o2)cc1` gave Pf growth 48h inactive, HCV inh inactive, Pf growth 96h inconclusive and AMA1-RON2 inh inactive.
CC(C)(C)NC(=O)C(c1cccs1)N(CC1CCCO1)C(=O)Cn1nnc(-c2cccs2)n1 (centres undefined) was read as Pf growth 48h inconclusive, HCV inh inactive and AMA1-RON2 inh inconclusive.
`O=C(Nc1ccc(C(=O)O)cc1)/C(=C\c1ccc([N+](=O)[O-])cc1)NC(=O)c1ccco1` gave AMA1-RON2 inh inactive.
For C/C(=N/NS(=O)(=O)c1cc(C)ccc1C)c1ccc2c(c1)OCO2 the results were Pf growth 48h inactive, HCV inh inactive, Pf growth 96h 11.7µM and AMA1-RON2 inh inactive.
Screening Cc1ccc(O)c(N=Nc2nccs2)c1 returned Pf growth 48h inconclusive, HCV inh inconclusive, Pf growth 96h inactive and AMA1-RON2 inh inactive.
CCCCCCSc1nnc2[nH]c(=O)cc(N)n12 was read as Pf growth 48h inconclusive, HCV inh inactive, Pf growth 96h 5.2µM and AMA1-RON2 inh inactive.
O=C(Nc1ccc(-c2cn3ccsc3n2)cc1)C1COc2ccccc2O1 (centres undefined) was read as Pf growth 48h inactive, HCV inh 14µM, Pf growth 96h inconclusive and AMA1-RON2 inh inactive.
`Cc1ccc(-c2nc(C(=O)NCCCN3CCOCC3)cc3c2[nH]c2ccccc23)cc1` gave Pf growth 48h 5.9µM, HCV inh 11µM, Pf growth 96h 6.6µM and AMA1-RON2 inh inactive.
Screening N#Cc1c(-c2ccco2)cc(C2CC2)nc1N returned Pf growth 48h inactive, HCV inh 25µM, Pf growth 96h inactive and AMA1-RON2 inh inactive.
Screening CN(C)c1ccc(N2C(=NC(=O)COc3ccccc3)SC3CS(=O)(=O)CC32)cc1 (centres undefined) returned Pf growth 48h inactive, HCV inh inactive, Pf growth 96h inconclusive and AMA1-RON2 inh inactive.
Screening CC[C@@]12C(=O)N(c3cccc(Cl)c3)C(=O)N1[C@H](c1cccc(C)c1)[C@@H]1C(=O)N(Cc3ccccc3)C(=O)[C@@H]12 returned Pf growth 48h 4.7µM, HCV inh inconclusive, Pf growth 96h 5.2µM and AMA1-RON2 inh inactive.
Nc1[nH]nc2nc(NCc3ccccc3)c3c(c12)CCN(Cc1ccccc1)C3 was read as Pf growth 48h inactive, HCV inh inactive, Pf growth 96h inconclusive and AMA1-RON2 inh inactive.
`N=c1ccn(Cc2ccc(F)cc2)cc1` gave Pf growth 48h inconclusive, HCV inh 3.98µM, Pf growth 96h inconclusive and AMA1-RON2 inh inactive.
`C[C@H]1CC[C@@]2(O[C@H](CCO)C[C@H](O)[C@H]2O)O1` gave HCV inh inactive and AMA1-RON2 inh inactive.
For CCOC(=O)c1sc2nc3n(c(=O)c2c1C)CCC3 the results were Pf growth 48h inactive, HCV inh inactive, Pf growth 96h inactive and AMA1-RON2 inh inactive.
